D2 ag-1 = agonists of human D2 dopamine receptor; HEK293 T-REx D2 cells, calcium flux agonist mode; 0.53% of 340,000 active; activation, % at 2 µM; P14416;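 active = activation over 3 SD above normal in the single-dose calcium agonist read, cut at about 30% in these data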; note: 0% is about no effect
Target sequence (P14416 whole entry, looked up): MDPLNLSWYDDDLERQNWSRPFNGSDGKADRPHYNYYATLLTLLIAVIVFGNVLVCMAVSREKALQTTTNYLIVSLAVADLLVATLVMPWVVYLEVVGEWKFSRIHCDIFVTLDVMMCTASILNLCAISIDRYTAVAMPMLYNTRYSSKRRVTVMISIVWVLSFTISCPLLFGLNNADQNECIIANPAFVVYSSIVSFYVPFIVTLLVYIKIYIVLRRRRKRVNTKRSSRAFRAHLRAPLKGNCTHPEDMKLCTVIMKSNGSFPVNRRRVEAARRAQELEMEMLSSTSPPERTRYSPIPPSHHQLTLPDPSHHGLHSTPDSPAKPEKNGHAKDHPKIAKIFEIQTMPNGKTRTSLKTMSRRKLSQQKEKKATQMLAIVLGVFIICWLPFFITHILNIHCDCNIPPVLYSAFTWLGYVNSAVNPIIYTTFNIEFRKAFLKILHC
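In this primary screen, compounds producing a positive calcium signal within 180 s of addition to tetracycline-induced, force-coupled HEK293 Trex D2 cells are flagged; cells are dye-loaded with a no-wash calcium kit beforehand.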
D2 ag-2 = activates the human D2 dopamine receptor | P14416 | activation, % (no concentration beside the values) | AID 624465 | 0.084% of 360,000 active | DiscoveRx PathHunter D2 beta-arrestin, luminescence, 90 min; 100% = 57 uM dopamine signal; in the data active = activation above about 40%; inconclusive = between about 15% and that limit
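Agonist mode: compounds alone added to overnight-plated D2 PathHunter cells for 90 min at 37 C, with 57 uM final dopamine (EC100) defining full response. Beta-arrestin recruitment detected by chemiluminescent reagent, read after 1 h at ambient temperature.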
D2 PAM-1 = human D2 receptor positive allosteric modulation | P14416 | DiscoveRx D2 beta-arrestin cells, luminescence, 90 min; 100% = 57 uM dopamine signal | potentiation, % (test concentration not listed) | 0.23% of 360,000 active | AID 624464; in the data active = potentiation above about 50%; inconclusive = mostly about 30% to 49%
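D2 cells co-treated with compound plus 50 nM dopamine (EC20) for 90 min at 37 deg C to detect potentiation. Beta-arrestin recruitment was read as enzyme-fragment luminescence after 1 h at ambient temperature. Full response was set by 57 uM dopamine.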
D2 PAM-2 = D2 dopamine receptor (human) potentiation | P14416 | HEK293 T-REx D2, calcium flux, EC20 dopamine potentiation | potentiation, % at 10 µM | 0.34% of 340,000 active;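 active = potentiation over 3 SD above the plate norm, cut at about 30% in these data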; note: 0% is about no effect
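Primary screen. Calcium kinetics in induced HEK293 T-REx D2 cells: compound pre-addition 180 s, EC20 dopamine, 180 s more.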
D2 antagonist = antagonists of human D2 dopamine receptor; AID 485344; P14416; inhibition, % at 10 µM; 2% of 340,000 active; HEK293 TREx D2 cells, calcium flux, dopamine EC80; in the data active = inhibition above about 30%; inactive = below that, where a call was filed; note: 0% is about no effect
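Measurement of antagonist activity uses fluorescent calcium dye in inducible HEK293 T-REx D2 cells: 10 s baseline, compound addition with 180 s read, EC80 dopamine addition with a further 180 s read.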
An asterisk follows results filed as active; u = inconclusive; x = not tested or not shown. An excerpt weighted towards active compounds, which were near 2.4% of everything screened.

SMILES	D2 ag-1	D2 ag-2	D2 PAM-1	D2 PAM-2	D2 antagonist
O=C(CCCCn1c(=O)c2ccccc2n(CC(=O)Nc2cccc(F)c2)c1=O)NCc1ccccc1Cl	0	x	x	-3	x
CCCCC(=O)OCc1nc2ccccc2s1	0	-11	-23	42*	-9
CC1CCCN(CCCCOc2cccc(Br)c2)C1 (configuration not stated)	0	0	-32	-20	75*
CC1=C(C)CC(C(=O)NCCc2ccccc2)C(C(=O)O)C1 (configuration not stated)	3	4	14	-7	-1
c1ccc(-c2onc3cc4c(cc23)OCCO4)cc1	-1	u	117*	4	-1
Cc1ccc(NC(=O)c2cccc(N3C(=O)C4C5C=CC(C5)C4C3=O)c2)cc1C (configuration not stated)	2	7	-4	5	5
CC(C)COP(=O)(OCC(C)C)C(O)c1ccccc1F (configuration not stated)	0	-1	-2	-4	52*
COc1ccc(CC(=O)Nc2ccc3nc(SC)sc3c2)cc1OC	33*	4	1	-22	21
CCN(CCCNC(=O)c1ccc(Sc2ccc(Cl)cc2)c(NC(C)=O)c1)c1cccc(C)c1	0	x	x	-1	x
O=C1COc2ccc(C(=O)COC(=O)c3ccc([N+](=O)[O-])cc3Cl)cc2N1	1	u	51*	-13	3
O=S(=O)(NCC(c1cccs1)S(=O)(=O)c1ccccc1)c1ccccc1 (configuration not stated)	2	x	x	-4	x
C=CCN(CC=C)CCOc1cccc2ccccc12	35*	1	-14	-19	26
CC(C)OP(=O)(OC(C)C)C(Nc1ccc(C(=O)O)cc1)c1ccccc1 (configuration not stated)	1	-7	-7	30*	-4
Cn1ccnc1SCC(=O)Nc1cc(Cl)ccc1Cl	1	x	x	-6	x
COc1cc(-c2coc3c(C(=O)NCc4ccc(OC)c(OC)c4)cccc23)ccc1O	x	68*	-7	x	x
O=C(C1CCN(CC2CC=CCC2)CC1)N(CCc1ccccc1)Cc1ccccc1 (configuration not stated)	-1	3	-15	-18	26
C=CCNC(=O)CN1CCC(c2nc3cc(C)c(C)cc3[nH]2)CC1	0	0	1	-9	22
CCCNC(=S)N1CCC(C(=O)c2ccc(F)cc2)CC1	1	-1	-2	35*	10
O=C(Cc1cn2ccsc2n1)OCc1ccccc1	0	3	-5	-3	32*
CC(C)N(C(C)C)S(=O)(=O)c1ccc(N2CCc3ccccc3C2)nc1	1	-5	2	-10	1
COc1ccc(C)cc1NC(=O)c1cc2c(=O)n3ccccc3nc2n1C	1	0	2	11	13
Cc1ccccc1OCCN1CCCC1	3	-5	-4	-21	-16
COc1cccc(-c2cc(=O)c3cc(NC(C)=O)ccc3[nH]2)c1	1	-1	-19	0	34*
Cc1ccc(NC(=O)COC(=O)c2cccc3c2C(=O)c2ccccc2C3=O)c(C)c1	-1	10	56*	-9	-16
O=C(COC(=O)C1CCN(S(=O)(=O)c2cccs2)CC1)Nc1ccccc1Br	1	12	-5	1	-28
SMILES	D2 ag-1	D2 ag-2	D2 PAM-1	D2 PAM-2	D2 antagonist
Cc1sc(NC(=O)c2cccs2)c(C(=O)OC(C)C)c1C	1	-6	-2	-5	31*
CC(=O)Oc1oc(-c2ccccc2)nc1/C=N/c1ccccn1	1	2	-11	-1	-5
CCCCOC(=O)c1ccc(NC(C)=O)cc1	-1	0	-7	1	10
COC(=O)c1ccccc1NC(=O)Cn1cc(S(=O)(=O)Cc2ccccc2F)c2ccccc21	0	x	x	1	x
COc1ccc(NC(=O)c2ccc(NC(=O)CN3CCN(c4ccccc4O)CC3)cc2)cc1	x	2	-12	x	x
N/C(=N\OC(=O)c1ccc(F)cc1)c1ccccc1	-1	u	72*	-9	5
CC(C)(C)CC(C)(C)NC(=S)NC1CCN(Cc2ccccc2)CC1	1	-4	-44	-24	66*
CN1CCN(c2nc(Nc3ccccc3)nc(N)c2[N+](=O)[O-])CC1	-1	-2	-17	-25	83*
COc1cc(CN(C(=O)Nc2cccc(Cl)c2)c2ccccn2)cc(OC)c1OC	-2	x	x	5	x
CC1CCCCC1NC(=O)Cn1cccc1C(=O)c1ccccc1 (configuration not stated)	0	-5	-9	35*	-10
Cc1cc(C)nc(N/N=C/c2ccccc2)n1	1	-3	-5	6	44*
COc1nc(OC)nc(N2CCC(C(=O)NCC3CCCCC3)CC2)n1	-1	0	-4	14	-5
CC(C)(C)c1ccc(C(=O)Nc2c3c(nn2C(C)(C)C)CS(=O)(=O)C3)cc1	1	-3	-4	-9	-3
CC1CCn2c(nc3cc(C(=O)NCc4ccc(OC(C)C)cc4)ccc32)C1 (configuration not stated)	-1	x	x	11	x
Cc1ccc(C(=O)NCC(=O)NC23CC4CC(CC(C4)C2)C3)cc1	30*	-5	-9	-8	12
CCCn1c(N)c(Sc2ccccc2)c(=O)n(CCC)c1=O	0	-1	1	-8	49*
CCc1ccc(NC(=O)c2ccc(F)c(S(=O)(=O)N(C)C3CCCCC3)c2)cc1	1	x	x	6	x
O=C(CN1C(=O)NC(Cc2ccccc2)C1=O)Nc1ccc(F)cc1 (configuration not stated)	0	1	-1	-3	-14
CCC(C(=O)Nc1ccc2c(c1)OCCO2)n1nnc2ccccc2c1=O (configuration not stated)	0	-2	11	-8	9
CC(C)(C)C1COc2ccccc2N1C(=O)c1ccccc1Cl (configuration not stated)	2	-12	-1	11	-4
COc1cc(NS(=O)(=O)c2cnc(N)nc2)cc(OC)c1	1	x	x	10	x
COC(=O)c1ccc(NC(=O)C2CC(=O)OC2c2ccccc2)cc1 (configuration not stated)	0	-5	-6	-15	35*
Cc1ccc(Sc2ccc(CN3CCCC3)cc2[N+](=O)[O-])cc1	1	1	-12	-15	36*
CCN1CCN(c2nc3c(C)cccn3c(=O)c2/C=C(\C#N)S(=O)(=O)c2ccccc2)CC1	0	0	-7	x	37*
Cc1cccc(NC(=O)c2nc[nH]c2C(=O)N2CCC(C)CC2)c1	-1	0	-27	-25	39*
SMILES	D2 ag-1	D2 ag-2	D2 PAM-1	D2 PAM-2	D2 antagonist
CCOc1cc(C)c(S(=O)(=O)NC2CC(C)(C)NC(C)(C)C2)cc1C	0	-2	-7	4	18
CCOC(=O)C1CCN(c2ccccc2CN2CCN(c3ccccc3OCC)CC2)CC1	0	-15	-24	-18	61*
COc1ccc2c(c1)CC(C(=O)NCCCN1CCN(c3ccc(F)cc3)CC1)CO2 (configuration not stated)	3	x	x	-24	x
Cc1ccc2c(c1)C(C)CC(C)(C)N2C(=O)CN1CCN(C)CC1 (configuration not stated)	-1	-5	-31	-20	36*
CC1CCC(NC(=O)CSc2nncs2)CC1 (configuration not stated)	0	-2	3	-3	4
CCC1CCCCN1CCCNC(=O)CS(=O)Cc1nc(-c2ccc(OC)c(OC)c2)oc1C (configuration not stated)	2	-4	-8	2	36*

Screens from PubChem BioAssay.
